Data taken from PubChem BioAssay AID488839 (Broad Institute, 2010).
The campaign covered roughly 330,000 compounds. About 35 (0.01%) were called active.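 The calls were made as follows: active = highest replicate inhibition of at least 50% and at least 75% of replicates reaching 50%; inconclusive = only one of the two criteria met; inactive = both criteria failed.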 The list is a sample of the results.

Each compound was assayed against Cyclin-dependent kinase 5 (Homo sapiens) + Cyclin-dependent kinase 5 activator 1 (Homo sapiens) (UniProt Q00535+Q15078) (assay: CDK5/p35 phosphotransfer blockade – biochemical, single concentration, primary screen (AID 488839;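 also: plate controls were DMSO neutral control for no effect and GW8510 at 10 µM for full effect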)). Conditions: Recombinant CDK5/p35, ADP-Glo luminescence, 60 min; at 10 µM; stronger effect = higher value.
Cyclin-dependent kinase 5 (Homo sapiens) + Cyclin-dependent kinase 5 activator 1 (Homo sapiens), sequence (Q00535 whole entry, looked up): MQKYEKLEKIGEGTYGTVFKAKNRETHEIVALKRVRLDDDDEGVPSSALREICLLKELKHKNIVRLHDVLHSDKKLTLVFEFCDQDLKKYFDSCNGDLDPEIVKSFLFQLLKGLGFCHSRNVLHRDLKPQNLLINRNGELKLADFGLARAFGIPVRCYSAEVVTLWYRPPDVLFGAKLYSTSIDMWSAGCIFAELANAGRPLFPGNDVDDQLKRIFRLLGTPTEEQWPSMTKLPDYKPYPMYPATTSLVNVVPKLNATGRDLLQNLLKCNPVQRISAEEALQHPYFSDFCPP
Cyclin-dependent kinase 5 (Homo sapiens) + Cyclin-dependent kinase 5 activator 1 (Homo sapiens), sequence (Q15078 whole entry, looked up): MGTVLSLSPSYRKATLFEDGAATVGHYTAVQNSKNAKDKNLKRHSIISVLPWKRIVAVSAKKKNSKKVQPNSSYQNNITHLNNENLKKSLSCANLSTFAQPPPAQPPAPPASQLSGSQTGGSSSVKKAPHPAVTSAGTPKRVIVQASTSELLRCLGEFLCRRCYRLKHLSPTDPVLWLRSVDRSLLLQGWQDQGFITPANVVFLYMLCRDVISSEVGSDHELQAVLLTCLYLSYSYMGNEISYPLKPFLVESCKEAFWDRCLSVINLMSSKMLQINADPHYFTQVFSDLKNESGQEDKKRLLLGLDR

inhibition, inactive:
CC(C)[C@@H](C(=O)O)N(Cc1cccc(CN([C@H](C(=O)O)C(C)C)S(C)(=O)=O)c1)S(C)(=O)=O -2.67%
Cc1cc(-c2csc(N)n2)c(C)n1-c1ccccc1 0.604%
CCCN1C2=C(C(=O)CCC2)C(c2ccc(O)c(Br)c2)C2=C1CCCC2=O 2.42%
CC(Oc1cccc(Cl)c1)C(=O)Nc1ccc(S(=O)(=O)Nc2ncccn2)cc1 (centres undefined) -1.05%
COc1cc(OC)cc(-c2c(C#Cc3ccsc3)c3cc(-c4ccc(OC)cc4F)ccc3n2C)c1 2.95%
O=C1COc2ccc(S(=O)(=O)NCCc3ccc(Cl)cc3)cc2N1 -4.51%
Cc1cccc(N2O[C@H]3C=CC2CCCC3)n1 -0.772%
NS(=O)(=O)c1ccc(CCNC(=O)NC2CCCCC2)cc1 -0.391%
COc1cc(OC)c(C2=NOC(C(=O)Nc3c(C)n(C)n(-c4ccccc4)c3=O)C2)cc1Cl (centres undefined) -0.625%
CCCCc1ccc(S(N)(=O)=O)cc1 0.729%
COc1ccc2c(c1)C=CC1(O2)N(CCO)c2ccccc2C1(C)C (centres undefined) 1.4%
CC(/C=C/C1(O)C(C)CC(=O)CC1(C)C)OC1OC(CO)C(O)C(O)C1O (centres undefined) -0.525%
Cc1ccc(C(=O)N/C(=C/c2ccco2)C(=O)NCCc2c[nH]c3ccccc23)cc1C 2.98%
CCOc1ccc(C(=O)NCC(=O)N2CCN(c3ccc(C(F)(F)F)cn3)CC2)cc1 -6.9%
COc1ccccc1OCCNC(=O)C(CCSC)NC(=O)COc1ccccc1 (centres undefined) 1.86%
O=C(C1CCCO1)N(Cc1ccccc1)c1ccccc1 (centres undefined) -1.15%
O=C(Nc1ccn(CCCNCc2ccc3[nH]ccc3c2)c(=O)n1)OCc1ccccc1 1.87%
O=C(CNC(=O)c1ccc2ccccc2c1)Nc1ncccc1O -1.57%
COc1cc(C2/C(=C(\O)c3ccc4c(c3)CC(C)O4)C(=O)C(=O)N2c2nnc(C)s2)cc(OC)c1OC (centres undefined) -1.78%
COc1cc(S(=O)(=O)N2CCOCC2)ccc1NC(=O)COc1ccc(N(C)S(=O)(=O)c2ccc(C)cc2)cc1 -0.554%
O=S(=O)(NCc1ccccc1Cl)c1cnc[nH]1 0.727%
O=C(OCC(=O)N1CCN(C(=O)c2ccco2)CC1)c1c(Cl)cccc1Cl 0.768%
O=c1c2ccccc2ncn1CCc1ccncc1 1.49%
CCOc1ccc(S(=O)(=O)N/N=C(\C)c2ccc(Cl)c(Cl)c2Cl)cc1 1.98%
CN(C)C1=NC[C@H](Cc2ccccc2)N1CCc1ccc(F)cc1 0.95%
O=S(=O)(/N=C(/Nc1ccccc1)c1ccccc1)c1cccs1 0.387%
OCc1nc(CO)n(Cc2ccccc2)n1 -0.111%
COc1ccc(CCNC(=O)C(=O)NCC2OCCN2S(=O)(=O)c2ccc(OC)c(C)c2)cc1 (centres undefined) 1.39%
O=C(OCC(=O)N1CCCC1)c1ccc(Cl)nc1 1.02%
CCCCC(=O)Nc1nnc(S(=O)(=O)N(C)Cc2ccco2)s1 1.6%
CCn1cc(CN2CCCC(CNS(=O)(=O)Cc3ccccc3)C2)cn1 (centres undefined) 0.0333%
CCc1[nH]nc(C(=O)N2CCCC(CNS(=O)(=O)c3cccs3)C2)c1C (centres undefined) 0.235%
CCN1C(=O)CS/C1=N\c1nccs1 0.817%
O=C(c1cccs1)C1C(c2ccc(Br)cc2)NC(=S)NC1(O)C(F)(F)F (centres undefined) 1.75%
CCc1ccc(-c2cc(C(=O)NN3CCN(C)CC3)c3ccccc3n2)cc1 2.52%
Cc1oc(C(N)=O)cc1COc1ccc(C(N)=O)cc1 1.55%
O=C(CNCc1ccc(F)cc1)Nc1ccccc1-c1ccccc1 0.549%
S=C(NCC1CCCO1)N1CCN(c2ccc(Cl)c(Cl)c2)CC1 (centres undefined) -0.238%
COc1ccc(-c2nc3n(c2Br)CCC3)cc1 1.75%
O=C(Nc1cccc(Cl)c1)Nc1ccccc1NS(=O)(=O)c1cccs1 -1.4%
COc1ccccc1CNC(=O)COC(=O)c1cccs1 0.781%
COC(C[C@@H](O)C[C@@H](O)[C@H](C)OCc1ccccc1)OC -0.836%
N#Cc1ccccc1Sc1ccccc1C(=O)OCC(=O)NC1CCCCC1 -1.96%
O=C(CN(C(=O)c1nsc(Cl)c1Cl)c1cccc(F)c1)NC1CCCC1 0.211%
NC1=NC(=O)C2(COC(c3ccccc3Cl)OC2)S1 (centres undefined) 0.407%
Cn1c(=O)c([N+](=O)[O-])c(Oc2ccccc2)c2ccccc21 3.54%
COc1cc(CNCc2cccs2)cc(Br)c1OC -3.09%
O=S1(=O)CSCS(=O)(=O)C1 -3.39%
Cc1nn(C)c(C)c1C(C)NC(=O)c1ccc(OC2CCN(Cc3ccccn3)CC2)cc1 (centres undefined) -0.745%
Cc1cccc(N(Cc2ccccc2)C(=O)c2cc(S(=O)(=O)N3CCOCC3)ccc2F)c1 -2.98%
CCCCNC(=O)N(O)C1N(/N=C/c2ccc(N(C)C)cc2)C(=S)SC1(C)C (centres undefined) -0.992%
Cc1ccc(-c2csc(N(Cc3ccco3)C(=O)c3cccs3)n2)cc1 0.457%
c1cc(-n2cnnn2)ccc1NC1=NCCC1 -1.51%
CCc1ccccc1N(CC(=O)N1CCN(c2ccccc2F)CC1)S(C)(=O)=O 0.372%
O=C(CCn1c(=S)[nH]c2cc3c(cc2c1=O)OCO3)NCc1ccc(Cl)cc1 1.02%
Cc1cccc(C)c1NC1=NC(=S)N(c2ccc(N(C)C)cc2)C1(C)C -0.0411%
COC(=O)c1sc(C(F)(F)F)c(-c2ccccc2)c1S(=O)(=O)N(C)C -0.853%
CCOC(=O)c1nc(-c2ccc3c(c2)OCO3)[nH]c1C -1.03%
CC(=O)NC(CC(=O)Nc1nc(-c2ccccc2)c(C(C)=O)s1)c1ccccc1 (centres undefined) 0.222%
CON(C)S(=O)(=O)c1ccc2c(c1)NC(=O)C1CCCN21 (centres undefined) -2.05%
Cc1ccc(OCCCCc2c(C)n[nH]c2C)cc1 0.0918%
COC(=O)c1cc(S(=O)(=O)Nc2ccc(C)c(F)c2)c[nH]1 1.29%
O=c1cc(Cl)c2ccccc2n1-c1ccccc1 -0.318%
COc1ccc(C(=O)N2CCN(c3ccc(C(C)=O)cc3F)CC2)cc1S(=O)(=O)NC1CC1 0.384%
COc1ccc(C(C)NC(=S)NC2CCCCC2)cc1OC (centres undefined) -2.83%
CCOc1ccccc1NC(=O)COc1ccc(S(=O)(=O)N2CCCC2)cc1 -0.338%
COc1ccc(CCNC(=O)CCc2cn(C)c3ccccc23)c(OC)c1 1.21%
COc1ccc(-c2nc(CN3CCN(c4ncccn4)CC3)c(C)o2)cc1C 0.124%
COc1ccc(S(=O)(=O)N(CCCN2CCCC2=O)Cc2cc3c(C)ccc(C)c3[nH]c2=O)cc1 -2.49%
CCCCN(CC(=O)Nc1cccc(S(=O)(=O)N2CCCC2)c1)Cc1nc2ccccc2c(=O)[nH]1 0.255%
C=CCn1c(-c2ccccc2OCC)n[nH]c1=S -0.312%
Cc1ccc(NC2CCCN(C(=O)CCc3cn[nH]c3)C2)cc1C (centres undefined) 0.302%
CCCNC(=O)NCc1ccc(N2CCCC2=O)cc1 -1.59%
Cc1nn(-c2ccccc2)c(CC(C)(C)C(=O)O)c1C(=O)O 0.362%
O=C1c2ccccc2C(O)N1Cc1ccccc1Cl (centres undefined) -1.45%
Cc1cccc(-n2c(SCC(=O)Nc3cccc(S(=O)(=O)NC4=NCCCCC4)c3)nc3ccccc3c2=O)c1C 0.0416%
CN(C(=O)CC1C(=O)NCCN1Cc1ccc2ccccc2c1)C1CCOCC1 (centres undefined) 0.878%
COc1ccc(C(C)NC(=O)C2CCCC2)cc1 (centres undefined) -1.29%
O=C(NCCc1nnc2ccc(SCC(=O)N3CCOCC3)nn12)c1ccccc1 -3.67%
CCOC(=O)c1cnc2ccc(F)cc2c1Nc1ccc2c(c1)OCCO2 -0.0856%
Cc1ccc(NS(=O)(=O)c2c(C)[nH]c(=O)[nH]c2=O)cc1C -1.59%
CC1CCCCC1NCC(=O)Nc1ccccc1C(=O)Nc1ccccc1 (centres undefined) -1.88%
COCCn1c(SC(C)C(=O)NC2CC2)nnc1-c1cccc(C)c1 (centres undefined) -7.75%
COCC(C)n1c(C)cc(C(=O)COc2ccc(C)nc2[N+](=O)[O-])c1C (centres undefined) 1.15%
Cc1nnc(SC(C(=O)c2ccccc2)c2ccccc2)[nH]c1=O (centres undefined) 0.641%
COc1cccc(CN2C(=O)CCC2(C)C(=O)NC2CCCCCC2)c1 (centres undefined) 1.09%
COc1cccc2c1OCC(C(=O)NCc1ccc(Cl)cc1Cl)=C2 -2.22%
COc1ccc(CCNC(=O)CCC(=O)NC2CCCCC2)cc1OC 1.39%
CC(=O)Nc1ccc(NC(=O)C(C)OC(=O)C2CC(=O)N(CCc3ccccc3)C2)cc1 (centres undefined) -2.5%
CC1(C)CC(=O)C(C2=NC(C)(C)Cc3ccccc32)=C(O)C1 0.357%
COc1ccc(-n2nc3c(c2NC(=O)c2ccc(N4C(=O)CCC4=O)cc2)CSC3)cc1 2.36%
Brc1ccc(-c2n(-c3ccccn3)c3ccccc3[n+]2-c2ccccn2)cc1 3.32%
C=CCNC(=S)NNc1ncnc2sc3c(c12)CC(C)(C)OC3 -1.36%
Cc1ccc(S(=O)(=O)N2C3C=CC(C3)C2C(=O)O)cc1 (centres undefined) -7.35%
O=C(Cn1cnc2c(OCc3ccccc3)ncnc21)NCCCn1ccnc1 1.18%
CC(C)c1ccc(Nc2nnc(SCC(=O)c3nnc(-c4ccccc4)o3)s2)cc1 1.49%
Cc1cc(C(C)(C)C)cc(S(=O)(=O)Nc2ccc(C(=O)O)cc2)c1C 0.418%
Cc1ccc(SCC2=NNC(=O)C2)cc1 0.0205%
CC(C)C(NC(=O)c1c(F)cccc1F)C(=O)NCc1ccncc1 (centres undefined) -1.58%
Cc1ccc(N(C(=O)c2ccc(S(=O)(=O)N(C)C)cc2)C2C=CS(=O)(=O)C2)cc1 (centres undefined) 1.14%
COc1ccc(Cl)cc1NC(=O)CN(C)Cc1ccc(OC)c(OC)c1 -3.62%
CCOC(=O)N1CCC(NC(=O)Cn2cc3c(n2)CCCCC3)CC1 3.25%
CCCc1nc2oc3c(=O)[nH]cnc3c2c2c1COC(C)(C)C2 -0.359%
CCOC(=O)c1c(NC(C)=O)sc2c(O)c(Br)ccc12 -0.579%
Cc1ccc(C)c(NC(=O)COC(=O)CSc2ccccc2)c1 -0.511%
CCc1cc2c(=O)c(-c3nc4ccccc4n3C)c(CCCC(=O)O)oc2cc1OC(=O)C(C)(C)C -1.94%
O=C(CN1CCOCC1)Nc1c2c(nc3c1CCC3)CCC2 -2.33%
O=C(COC(=O)CNC(=O)C1CCCCC1)NCc1ccccc1 1.54%
CCCCc1nc(SCC(=O)Nc2nnc(C(C)C)s2)n[nH]1 -0.0356%
